{"source": "PubChem BioAssay (NCI)", "note": "Compounds without any hit were thinned out: in the full panel of roughly 83,000, 20% have a hit.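 Testing used 96-well plates and a 48-hour single-concentration exposure. Example: -40 means 40% of the starting cells died.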 Active and inactive are the calls of the source. The calls were made as follows: active = growth percent below 10; inactive = the rest."}
{"test_system": "CCRF-CEM leukemia", "assay": "NCI-60 one-dose screen, 48 h (100 = growth as untreated, 0 = no growth, -100 = all killed)", "details": "10 µM unless noted"}
{"smiles": "COCCOC(=O)C1=C(C)NC(=S)NC1c1ccc2c(c1)OCO2", "note": "(stereo unspecified)", "growth": "104% (inactive)"}
{"smiles": "O=S(=O)(Nc1ccc(F)c(Cl)c1)c1ccc(-c2cnc(C3CC3)o2)cc1", "growth": "19.6% (inactive)"}
{"smiles": "NCCN1CCN(c2nccc(-c3ccc4ccccc4c3)n2)CC1", "growth": "18% (inactive)"}
{"smiles": "CCN(CC)Cc1cc(Nc2c3ccc(Cl)cc3nc3c(C)cccc23)ccc1O", "growth": "4.19% (active)"}
{"smiles": "N#Cc1ccc(NC(=O)Nc2ccc(Cc3ccc(NC(=O)Nc4ccc(C#N)cc4)cc3)cc2)cc1", "growth": "17.4% (inactive)"}
{"smiles": "CCCCNc1ccc2c3c1cccc3c(=O)n1c3ccccc3nc21", "growth": "75% (inactive)"}
{"smiles": "O=C1O[C@H]([C@H](O)CO)C(O)=C1O", "growth": "109% (inactive)"}
{"smiles": "CCC(=O)OCc1cccc(OC)c1", "growth": "73.3% (inactive)"}
{"smiles": "Cc1ccc2cnc(N)c(C#Cc3cncc(C(=O)Nc4ccc(CN5CCN(C)CC5)c(C(F)(F)F)c4)c3)c2c1", "growth": "-45% (active)"}
{"smiles": "CC#Cc1nc2ccccc2c(=O)[nH]1", "growth": "19.6% (inactive)"}
{"smiles": "COc1cc2c(cc1O)CCc1cc(O)cc(OC)c1-2", "growth": "70.7% (inactive)"}
{"smiles": "CCCCCCCCCCCCS(=O)CC(C)O", "note": "(stereo unspecified)", "growth": "101% (inactive)"}
{"smiles": "CCN(CC)CCCNc1cccc2c(SCc3ccccc3)ccnc12", "growth": "-26.1% (active)"}
{"smiles": "COc1ccc(/C=C2\\N=C3Sc4cc(Cl)ccc4C(=O)N3C2=O)cc1", "growth": "93.4% (inactive)"}
{"smiles": "O=C1C(Cl)=C(Cl)C(=O)c2c1nc1n2CCCC1", "growth": "11.7% (inactive)"}
{"smiles": "CN1CCN(Cc2ccc(NC(=O)c3cncc(C#Cc4c(N)ncc5ccc(C#N)cc45)c3)cc2C(F)(F)F)CC1", "growth": "-14.2% (active)"}
